Results reported in PubChem BioAssay (NCATS).
Records with an inconclusive call do not appear. A call without a number means that no potency is given here. Calls of active or inactive are those of the source. The call rests on the fitted dose curve; in most records, active means well fitted cell-killing curve with a large enough effect; inconclusive means small, poorly fitted or top-dose-only effect, or effect the other way; inactive means no such curve, though single readings can be large or run the other way.

Assay: Quantitative High-Throughput drug screen in 47 multiple myeloma cell lines against the NCATS MIPE library collection: EJM_DSMZ cell viability assay (AID 1918926; further: nearly all actives have a fitted effect of over 30% in size)
Conditions: EJM myeloma cell viability, CellTiter-Glo ATP, 48 h; series mostly up to 45.8 µM
Source text: PI: Beverly A. Mock Ph.D.
Laboratory of Cancer Biology and Genetics,
Center for Cancer Research, National Cancer Institute,
National Institute of Health, Bethesda, Maryland
Drug resistance and disease progression are common in multiple myeloma (MM) patients, underscoring the need for new therapeutic combinations. […] We hypothesized that effective combinations would reduce MYC expression and enhance p16 activity. […] These preclinical data identify potentially useful drug combinations for evaluation in drug-resistant MM and reveal potential mechanisms of combined drug sensitivity.
Described herein is the primary MIPE qHTS used to cherrypick compounds. Validated compounds were then further tested for potential synergistic activiy.
[1] Peat TJ, Gaikwad SM, Dubois W, Gyabaah-Kessie N, Zhang S, Gorjifard S, Phyo Z, Andres M, Hughitt VK, Simpson RM, Miller MA, Girvin AT, Taylor A, Williams D, D'Antonio N, Zhang Y, Rajagopalan A, Flietner E, Wilson K, Zhang X, Shinn P, Klumpp-Thomas C, McKnight C, Itkin Z, Chen L, Kazandijian D, Zhang J, Michalowski AM, Simmons JK, Keats J, Thomas CJ, Mock BA. Drug combinations identified by high-throughput screening promote cell cycle transition and upregulate Smad pathways in myeloma. Cancer Lett. 2023 Aug 1;568:216284. doi: 10.1016/j.canlet.2023.216284. Epub 2023 Jun 24. PMID: 37356470; PMCID: PMC10408729.
SEQUENCE No. (e.g., 1, 2, 3, etc.); […] (e.g., Cells, Incubation, Reagent, etc.); VALUE and DESCRIPTION.
1; Cells; 5 uL; white, solid bottom 1536-well Greiner assay plate.
2; Compounds; 23 nL; Kalypsis pin tool (Wako USA) equipped with a 1536-well pin head to transfer to the assay plates.
3; Incubation; 48 hours; 37C incubation.
4; Reagent;5uL; CellTiter Glo (Promega).
5; Detector; 425V; Luminescence; Viewlux PerkinElmer.
NOTES (numbers refer to Sequence numbers above)
1. The cell-based screening methods employed in this study were like those previously published. Briefly, the corresponding myeloma cell lines were screened in 1,536-well plates with 500 cells, 5-uL per well for inhibition of cell viability (assessed by measuring ATP levels with CellTiterGlo).
2. NCATS MIPE 4.0 library of approved and investigational drugs were added using the Kalypsis pin tool. Wells treated with DMSO only for 100% viability and media only wells for 0% viability were used as controls.
3. The assay plates were covered and incubated for 48 hours in a 37C, 5% CO2 incubator with controlled humidity.
4. After 48 hours, CellTilter-GloTM luminescent substrate mix (Promega) reagent was added to the assay plate and plates we incubated for 5 min at room temperature.
5. Signal was measured as median relative luminescence units on a ViewLux (PerkinElmer) multiplate reader.
[1] Heske CM, Davis MI, Baumgart JT, Wilson K, Gormally MV, Chen L, Zhang X, Ceribelli M, Duveau DY, Guha R, Ferrer M, Arnaldez FI, Ji J, Tran HL, Zhang Y, Mendoza A, Helman LJ, Thomas CJ. Matrix Screen Identifies Synergistic Combination of PARP Inhibitors and Nicotinamide Phosphoribosyltransferase (NAMPT) Inhibitors in Ewing Sarcoma. Clin Cancer Res. 2017 Dec 1;23(23):7301-7311. doi: 10.1158/1078-0432.CCR-17-1121. Epub 2017 Sep 12. PMID: 28899971; PMCID: PMC6636827.
Potency means the concentration at half of the fitted maximal effect.

For `CC(C)c1cccc(C(C)C)c1O`, which Potency is on record?
The Potency was “inactive”.

For `CN1C(=O)COc2c(C(=O)NC3CN4CCC3CC4)cc(Cl)cc21` (stereo not given), which Potency is on record?
Its Potency is “inactive”.

Which Potency does the source give for `O=C(O)CCCc1ccc(N(CCCl)CCCl)cc1` here?
The Potency was “inactive”.

With `C[C@](O)(CS(=O)(=O)c1ccc(F)cc1)C(=O)Nc1ccc(C#N)c(C(F)(F)F)c1` as the compound, how does the Potency read?
The Potency was 372 nM (active).

For `CC(NC(C)(C)C)C(=O)c1cccc(Cl)c1` (stereo not given), which Potency is on record?
Its Potency is “inactive”.

Which Potency does the source give for `CCC1(c2ccc(N)cc2)CCC(=O)NC1=O` (stereo not given) here?
The Potency was “inactive”.

For `COc1cc(OC)c(OC)cc1C=O`, which Potency is on record?
Its Potency is “inactive”.

Which Potency does the source give for `C[C@]12CC[C@@H]3c4ccc(OC(=O)N(CCCl)CCCl)cc4CC[C@H]3[C@@H]1CC[C@@H]2OP(=O)(O)O` here?
Its Potency is “inactive”.

For `C[C@]12CC[C@H]3[C@@H](CC[C@@]45O[C@H]4C(O)=C(C#N)C[C@]35C)[C@H]1CC[C@H]2O`, which Potency is on record?
The Potency was “inactive”.

For `CC(C)C[C@H](CN)CC(=O)O`, which Potency is on record?
The Potency was “inactive”.
